Assay [1] is described as follows: NCI Yeast Anticancer Drug Screen. Data for the rad50 strain (AID 155).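 Note: 0% = growth of vehicle-only cultures of the same strain.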 Particulars: S. cerevisiae rad50 strain growth inhibition, hits give high values. The method, boiled down: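 DNA repair mutant yeast, compound exposure, growth read-out; inhibition is taken relative to vehicle.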
Assay [2] can be described thus: NCI Yeast Anticancer Drug Screen. Data for the mec2-1 strain (AID 157). Particulars: S. cerevisiae mec2-1 strain, hits give high values. A digest of the protocol: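 Vehicle-treated cultures served as reference for growth inhibition of compound-exposed mec2-1 yeast.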
A short description of assay [3]: NCI Yeast Anticancer Drug Screen. Data for the sgs1 mgt1 strain (AID 161).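 Note: 0% = growth of cultures given vehicle only.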 Particulars: S. cerevisiae sgs1 mgt1 strain, hits give high values. A digest of the protocol: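 Genetically altered yeast, compound exposure, growth inhibition relative to vehicle.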
Assay [4] in a line: NCI Yeast Anticancer Drug Screen. Data for the cln2 rad14 strain (AID 165).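 Note: 0% = growth equal to vehicle treated cultures.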 Particulars: S. cerevisiae cln2 rad14 strain, hits give high values. A digest of the protocol:
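Each compound was tested on cln2 rad14 yeast. Inhibition of growth was calculated against vehicle-exposed controls.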

Assay [5] is described as follows: NCI Yeast Anticancer Drug Screen. Data for the bub3 strain (AID 167). Particulars: S. cerevisiae bub3 mutant strain, hits give high values. The method, boiled down:
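In this screen, a yeast mutant lacking normal mitotic checkpoint function is challenged with compound. Relative growth versus vehicle gives the inhibition value.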

Assay [6] in a line: NCI Yeast Anticancer Drug Screen. Data for the mlh1 rad18 strain (AID 175). Particulars: S. cerevisiae mlh1 rad18 strain growth inhibition, hits give high values. A digest of the protocol:
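Vehicle-treated cultures served as the reference for growth inhibition in a yeast strain carrying DNA damage repair alterations exposed to each compound.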

The mark [7] stands for this setting: at 5.0 µM (retest, dose inferred, filed as 0.5).
Setting [8] is: at 50.0 µM (retest, dose inferred, filed as 5.0).

About 79,000 compounds went through this panel and 15% of them were active in at least one assay; those are over-represented in the sample as a whole. A number with no mark means an inactive call. The source made the active and inactive calls. Cut-off read from the data, not from the text of the source: active = growth inhibition above about 70%; inactive = the rest.

Take `OCCN=C1c2ccccc2C2C(c3ccccc31)C1c3ccccc3C(=NCCO)c3ccccc3C21` (stereo not given): the growth inhibition is -9% in assay [1] (setting [7]); 13% in assay [1] (setting [8]); 46.8% in assay [1] (at 50.0 µM); -4% in assay [2] (setting [7]); -8% in assay [2] (setting [8]); 29.8% in assay [2] (at 50.0 µM). The growth inhibition in assay [3] (setting [7]) is 6%; in assay [3] (setting [8]), 6%; in assay [3] (at 50.0 µM) it was 37.4%; in assay [4] (setting [7]), 4%; in assay [4] (setting [8]), 18%; in assay [4] (at 50.0 µM) it was 31.1%. Further, the growth inhibition in assay [5] (setting [7]) is -6%; in assay [5] (setting [8]), 6%; in assay [5] (at 50.0 µM), 40.5%; in assay [6] (setting [7]), 3%; in assay [6] (setting [8]), 47%; in assay [6] (at 50.0 µM) it was 82% (active).
As to `CC(=O)Oc1cc(Cl)ccc1Cc1ccc(Cl)cc1OC(C)=O`, the growth inhibition in assay [1] (setting [7]) is 0%; in assay [1] (setting [8]), 87% (active); in assay [1] (at 50.0 µM) it was 94.5% (active); in assay [2] (setting [7]), 1%; in assay [2] (setting [8]) it was 78% (active); in assay [2] (at 50.0 µM) it was 91.4% (active). In addition, the growth inhibition in assay [3] (setting [7]) is 0%; in assay [3] (setting [8]) it was 76% (active); in assay [3] (at 50.0 µM), 85.1% (active); in assay [4] (setting [7]), 2%; in assay [4] (setting [8]), 89% (active); in assay [4] (at 50.0 µM), 90.7% (active). Moreover, the growth inhibition is 2% in assay [5] (setting [7]); 83% (active) in assay [5] (setting [8]); 94.8% (active) in assay [5] (at 50.0 µM); 1% in assay [6] (setting [7]); 90% (active) in assay [6] (setting [8]); 94.7% (active) in assay [6] (at 50.0 µM).
As for `COC1=C2C[C@@H](C)C[C@@H](OC)[C@@H](O)[C@H](C)/C=C(\C)[C@@H](OC(N)=O)[C@H](OC)/C=C\C=C(/C)C(=O)NC(=CC1=O)C2=O`, the growth inhibition in assay [1] (setting [7]) was 61%; in assay [1] (setting [8]), 88% (active); in assay [1] (at 50.0 µM), 85.8% (active); in assay [2] (setting [7]), 81% (active); in assay [2] (setting [8]), 91% (active); in assay [2] (at 50.0 µM), 89.7% (active). In addition, the growth inhibition in assay [3] (setting [7]) is 86% (active); in assay [3] (setting [8]), 92% (active); in assay [3] (at 50.0 µM), 91.5% (active); in assay [4] (setting [7]), 56%; in assay [4] (setting [8]), 85% (active); in assay [4] (at 50.0 µM) it was 84.8% (active). Moreover, the growth inhibition in assay [5] (setting [7]) is 84% (active); in assay [5] (setting [8]), 88% (active); in assay [5] (at 50.0 µM), 89.7% (active); in assay [6] (setting [7]), 69%; in assay [6] (setting [8]), 85% (active); in assay [6] (at 50.0 µM) it was 90% (active).
Take `Cc1ccc(SCC#CC#CCS(=O)c2ccc(C)cc2)cc1` (stereo not given): the growth inhibition in assay [1] (setting [7]) is 100% (active); in assay [1] (setting [8]), 98% (active); in assay [1] (at 50.0 µM), 98.3% (active); in assay [2] (setting [7]), 87% (active); in assay [2] (setting [8]) it was 99% (active); in assay [2] (at 50.0 µM), 98.5% (active). Further, the growth inhibition in assay [3] (setting [7]) is 100% (active); in assay [3] (setting [8]), 99% (active); in assay [3] (at 50.0 µM), 97.8% (active); in assay [4] (setting [7]) it was 44%; in assay [4] (setting [8]), 98% (active); in assay [4] (at 50.0 µM) it was 98% (active). Further, the growth inhibition in assay [5] (setting [7]) was 82% (active); in assay [5] (setting [8]), 98% (active); in assay [5] (at 50.0 µM), 97% (active); in assay [6] (setting [7]), 97% (active); in assay [6] (setting [8]), 98% (active); in assay [6] (at 50.0 µM) it was 97.6% (active).
Consider `CC(=O)Nc1ccc(-c2ccccc2)cc1[N+](=O)[O-]`, for which the growth inhibition in assay [1] (setting [7]) is -3%; in assay [1] (setting [8]), 4%; in assay [1] (at 50.0 µM) it was 14.9%; in assay [2] (setting [7]), -4%; in assay [2] (setting [8]) it was 0%; in assay [2] (at 50.0 µM), 16.6%. Also, the growth inhibition in assay [3] (setting [7]) is -2%; in assay [3] (setting [8]), 0%; in assay [3] (at 50.0 µM) it was -24.1%; in assay [4] (setting [7]), 0%; in assay [4] (setting [8]), -7%; in assay [4] (at 50.0 µM), -113%. For the same molecule, the growth inhibition is 1% in assay [5] (setting [7]); 5% in assay [5] (setting [8]); 44.4% in assay [5] (at 50.0 µM); -2% in assay [6] (setting [7]); 2% in assay [6] (setting [8]); 41.7% in assay [6] (at 50.0 µM).
Take `CCCCNc1cccc2ncccc12`: the growth inhibition in assay [1] (setting [7]) is 11%; in assay [1] (setting [8]), 53%; in assay [1] (at 50.0 µM), 17.1%; in assay [2] (setting [7]), 9%; in assay [2] (setting [8]), 34%; in assay [2] (at 50.0 µM), 9.85%. Further, the growth inhibition in assay [3] (setting [7]) was 14%; in assay [3] (setting [8]) it was 58%; in assay [3] (at 50.0 µM), 21.8%; in assay [4] (setting [7]), 9%; in assay [4] (setting [8]) it was 28%; in assay [4] (at 50.0 µM) it was -3.9%. Moreover, the growth inhibition was 4% in assay [5] (setting [7]); 31% in assay [5] (setting [8]); -4.2% in assay [5] (at 50.0 µM); 21% in assay [6] (setting [7]); 57% in assay [6] (setting [8]); 50% in assay [6] (at 50.0 µM).
On to `O=c1ncccn1[C@@H]1O[C@H](CO)[C@H](O)C1O` (stereo not given in full), for which the growth inhibition in assay [1] (setting [7]) was 21%; in assay [1] (setting [8]), 22%; in assay [1] (at 50.0 µM), 64.3%; in assay [2] (setting [7]), 13%; in assay [2] (setting [8]), 12%; in assay [2] (at 50.0 µM), 28.4%. Moreover, the growth inhibition in assay [3] (setting [7]) is 15%; in assay [3] (setting [8]) it was 12%; in assay [3] (at 50.0 µM), 4.15%; in assay [4] (setting [7]), 10%; in assay [4] (setting [8]), 12%; in assay [4] (at 50.0 µM), 10.8%. Further, the growth inhibition was 23% in assay [5] (setting [7]); 10% in assay [5] (setting [8]); -5.75% in assay [5] (at 50.0 µM); 7% in assay [6] (setting [7]); 31% in assay [6] (setting [8]); -9.3% in assay [6] (at 50.0 µM).
For `COC(C(=O)O)c1ccccc1` (stereo not given), the growth inhibition in assay [1] (setting [7]) is -1%; in assay [1] (setting [8]), 9%; in assay [1] (at 50.0 µM), 75% (active); in assay [2] (setting [7]), -1%; in assay [2] (setting [8]), -3%; in assay [2] (at 50.0 µM), 8.9%. Also, the growth inhibition was -2% in assay [3] (setting [7]); -2% in assay [3] (setting [8]); 74.8% (active) in assay [3] (at 50.0 µM); 1% in assay [4] (setting [7]); -5% in assay [4] (setting [8]); -1.95% in assay [4] (at 50.0 µM). Further, the growth inhibition in assay [5] (setting [7]) is -2%; in assay [5] (setting [8]), 1%; in assay [5] (at 50.0 µM) it was 47.1%; in assay [6] (setting [7]), -3%; in assay [6] (setting [8]), 0%; in assay [6] (at 50.0 µM), 79.5% (active).
As for `Nc1ncnc2c1c(-c1ccccc1)cn2-c1ccc(I)cc1`, the growth inhibition was 54% in assay [1] (setting [7]); -2% in assay [1] (setting [8]); 33.4% in assay [1] (at 50.0 µM); 23% in assay [2] (setting [7]); 0% in assay [2] (setting [8]); 75.2% (active) in assay [2] (at 50.0 µM). Besides, the growth inhibition in assay [3] (setting [7]) is 65%; in assay [3] (setting [8]) it was -3%; in assay [3] (at 50.0 µM), 41.1%; in assay [4] (setting [7]), 24%; in assay [4] (setting [8]), -2%; in assay [4] (at 50.0 µM) it was 94.2% (active). In addition, the growth inhibition in assay [5] (setting [7]) is 32%; in assay [5] (setting [8]), 0%; in assay [5] (at 50.0 µM), 97.3% (active); in assay [6] (setting [7]), 26%; in assay [6] (setting [8]), -2%; in assay [6] (at 50.0 µM), 47.9%.
`CCCCN(Cc1ccccc1)CC(O)c1cc2c(c3ccccc13)CCCC2` (stereo not given): the growth inhibition in assay [1] (setting [7]) was -2%; in assay [1] (setting [8]) it was 85% (active); in assay [1] (at 50.0 µM) it was 95.9% (active); in assay [2] (setting [7]), 9%; in assay [2] (setting [8]), 89% (active); in assay [2] (at 50.0 µM), 80% (active). For the same molecule, the growth inhibition in assay [3] (setting [7]) was 0%; in assay [3] (setting [8]), 95% (active); in assay [3] (at 50.0 µM), 93.2% (active); in assay [4] (setting [7]) it was -7%; in assay [4] (setting [8]), 59%; in assay [4] (at 50.0 µM) it was 92.2% (active). In addition, the growth inhibition in assay [5] (setting [7]) was -7%; in assay [5] (setting [8]) it was 84% (active); in assay [5] (at 50.0 µM), 76.1% (active); in assay [6] (setting [7]) it was 18%; in assay [6] (setting [8]), 92% (active); in assay [6] (at 50.0 µM), 92.8% (active).

The record behind these values is PubChem BioAssay (NCI).
